The list is not random: actives were taken first. Their share in the collection is about 18%.
TDP1 cell CPT: qHTS for Inhibitors of human tyrosyl-DNA phosphodiesterase 1 (TDP1): qHTS in cells in presence of CPT; chicken DT40 Tdp1-/-;hTDP1 cells + 20 nM CPT, ATP luminescence, 48 h; Potency, µM (top dose mostly 46.2 µM), without a hit: top-dose activity change, negative = growth inhibition, actives largely listed as inhibitors; 12% of 420,000 active; note: potency is the fitted concentration of half-maximal effect; nearly all actives have a fitted effect of over 55% in size
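Chicken DT40 Tdp1-/- cells complemented with human TDP1, 400 cells/well, exposed to compounds plus 20 nM camptothecin for at least 48 h at 37 C; viability read as ATP content by CellTiter-Glo luminescence.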
IL1B secr inh: qHTS for Inhibitors of Inflammasome Signaling: IL-1-beta AlphaLISA Primary Screen; activity change, % at 57.5 µM; 4.7% of 360,000 active; THP-1 LPS/ATP IL-1B secretion, AlphaLISA, 16 h; active compounds read low; in the data active = activity change below about -50%; inconclusive = mostly about -30% to -49%
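THP-1 cells pretreated 1 hr with compounds (up to 57.5 uM final), then stimulated with LPS (250 ng/mL final) plus ATP (1.25 mM final); secreted IL-1B measured by AlphaLISA after 16 hr, decreased signal indicating inhibition.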
TDP1 cell noCPT: qHTS for Inhibitors of human tyrosyl-DNA phosphodiesterase 1 (TDP1): qHTS in cells in absence of CPT; DT40 Tdp1-/- hTDP1 cells, no CPT, ATP luminescence, 48 h; Potency, µM (top dose mostly 46.2 µM), inactives show at the top dose activity change, negative = growth inhibition, actives largely listed as inhibitors; 15% of 420,000 active; note: potency is the fitted concentration of half-maximal effect; nearly all actives have a fitted effect of over 55% in size
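Chicken DT40 Tdp1-/- cells complemented with human TDP1, screened without camptothecin (DMSO vehicle only), 400 cells/well. Compounds pin-transferred, cells incubated at 37 °C for at least 48 hr. Growth read as ATP-dependent luminescence (CellTiter-Glo, 30 min at RT).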
CtBP-E1A blk: qHTS Assay for Inhibitors of the CtBP/E1A Interaction; CtBP / adenovirus E1A interaction (AlphaScreen); AlphaScreen GST-E1A/His-CtBP binding, 1536-well; active compounds read low; activity change, % (no concentration beside the values); 0.49% of 340,000 active; in the data active = activity change below about -65%; inconclusive = mostly about -30% to -63%
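In 5 uL wells, 23 nL compound meets equimolar GST-E1A and His-CtBP (5X stock 125 nM each) for 2 h, 37 °C. Beads (5X, 50 ug/mL) then 1 h, 37 °C, dark.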
TDP1 block: qHTS Assay for Inhibitors of Tyrosyl-DNA Phosphodiesterase (TDP1) | Tyrosyl-DNA phosphodiesterase 1 (Homo sapiens), Q9NUW8 | recombinant TDP1, AlphaScreen DNA substrate cleavage | Potency, µM (series often up to 130 µM), for the others: at the highest dose activity change, negative = inhibition, usual class: inhibitors | 0.28% of 350,000 active; note: potency is the fitted concentration of half-maximal effect; nearly all actives have a fitted effect of over 40% in size
Target sequence (Q9NUW8 whole entry, looked up): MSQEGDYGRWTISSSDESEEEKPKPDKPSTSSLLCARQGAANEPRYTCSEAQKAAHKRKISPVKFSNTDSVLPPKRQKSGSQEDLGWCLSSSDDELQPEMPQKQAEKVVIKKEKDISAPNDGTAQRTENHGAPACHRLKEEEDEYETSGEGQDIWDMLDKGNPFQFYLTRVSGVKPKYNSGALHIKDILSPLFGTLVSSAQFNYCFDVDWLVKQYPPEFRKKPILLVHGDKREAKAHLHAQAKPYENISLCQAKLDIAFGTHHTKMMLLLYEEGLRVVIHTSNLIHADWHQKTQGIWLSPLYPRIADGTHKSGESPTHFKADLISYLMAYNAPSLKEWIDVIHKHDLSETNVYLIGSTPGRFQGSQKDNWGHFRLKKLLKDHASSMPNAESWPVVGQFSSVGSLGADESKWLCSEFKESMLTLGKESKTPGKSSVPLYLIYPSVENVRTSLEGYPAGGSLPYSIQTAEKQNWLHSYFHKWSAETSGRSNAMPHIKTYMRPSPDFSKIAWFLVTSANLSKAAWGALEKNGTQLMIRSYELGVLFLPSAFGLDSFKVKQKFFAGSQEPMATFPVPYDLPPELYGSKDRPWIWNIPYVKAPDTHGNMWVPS
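Enzyme-compound mixtures sat 15 min at room temperature, followed by a 5 min reaction with 15 nM final substrate and 10 min with AlphaScreen beads. Recombinant human Tdp1 was used at 1 nM final.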
Six1-Eya2 blk: qHTS Assay for Inhibitors of the Six1/Eya2 Interaction. Homeobox protein SIX1 (Homo sapiens) + Protein phosphatase EYA2 (Homo sapiens), …. AlphaScreen GST-Six1/His-Eya2 binding, biochemical; active compounds read low. activity change, % (test concentration not listed). 0.56% of 360,000 active. AID 651725, 2012; in the data active = activity change below about -65%; inconclusive = mostly about -30% to -63%
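AlphaScreen with GST-Six1 and His-Eya2 (5X mix: 250 nM and 500 nM), glutathione donor and nickel acceptor beads; buffer 50 mM Tris pH 8.0, 300 mM NaCl, 1 mM TCEP; 1 h at 37 C in the dark.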
Starred values were filed as active, the others as inactive; ? = inconclusive; · = not tested or not shown; [ ] = dose if it differs, or a comment. Unless noted, calls come from the whole dose curve; as a rule, active = well fitted curve in the direction sought with a large enough effect; inconclusive = small, poorly fitted or top-dose-only effect, or another doubt; inactive = no such curve, though single readings can be large; an effect the other way counts as inactive or inconclusive. % is set by controls: 0 for no effect and ±100 for the full control effect.

SMILES	TDP1 cell CPT	IL1B secr inh	TDP1 cell noCPT	CtBP-E1A blk	TDP1 block	Six1-Eya2 blk
CC1CN(Cc2cccn2-c2cccnc2)Cc2cc(Cl)ccc2O1 (stereo unspecified)	-17.8%[9.04 µM]	·	18.4µM*	·	·	·
Cc1oc2c(c1C(=O)NCc1ccccc1F)C1=NCCN1C=N2	-0.4%	·	-10.9%	·	7.1%	·
CC(=O)C1=C(O)C(=O)N(c2ccc(Br)cc2)C1c1ccc(Cl)cc1 (stereo unspecified)	2.2%	27.3	-27.4%	3.3	·	-4.1
CCN(CC)CCCNC(=O)CSc1c2c(nc3cc(Cl)ccc13)CCCC2	8.2µM*	0.0	5.8µM*	6.9	1.2%	-1.4
O=C(COC(=O)c1ccccc1)Nc1cccc(S(=O)(=O)N2CCCCC2)c1	6.0%	1.0	6.0%	-4.6	-0.5%	-8.9
CC(C)CC(N)c1csc(NC(=O)Nc2ccccc2C(C)C)n1 (stereo unspecified)	?	?	14.6µM*	-9.9	·	-12.5
Cc1cccc(C)c1NC(=O)CN1C(=O)S/C(=C\c2cccn2C)C1=O	-24.1%	-18.8	-20.8%	-7.2	-3.9%	-2.1
CC[C@@]1(C(=O)OC)N[C@H](CN(C)S(=O)(=O)c2ccc(F)cc2)[C@@H]2C(=O)N(C)C(=O)[C@@H]21	-11.9%	25.0	-9.3%	5.3	-0.4%	9.0
Cc1cccc(NS(=O)(=O)c2cccc(C(=O)N3CCCCCCC3)c2)c1	18.4µM*	-60.2*	5.17µM*	-3.3	3.5%	3.1
CSc1nc(=S)cc(C)[nH]1	18.4µM*	12.8	?	3.2	0.0%	-3.9
C/C=C/c1cccc(-c2nc(C(=O)N3CCCCC3)cc3c2[C@H](CCO)N(C(=O)NC(C)C)C3)c1	-9.6%	1.1	-21.5%	4.1	·	-4.3
C=C(C)COc1ccc(-c2nc(N)nc(C(F)(F)F)c2-c2ccc(OC)cc2)c(O)c1	?	-3.8	?	·	·	-20.9
COC(=O)C1=C(C)N(C)C(C)=C(C(=O)OC)C1c1ccc(Cl)cc1	-23.5%	2.3	?	3.2	0.0%	-3.4
COc1ccc(OCc2n(CC(=O)OC3CC(C)CCC3C(C)C)c3ccccc3[n+]2C)cc1 (stereo unspecified)	3.26µM*	-57.5*	2.31µM*	-8.1	5.2%	-6.2
O=C1c2ccccc2NC(c2ccc(OCc3ccccc3)c(OCc3ccccc3)c2)N1Cc1ccco1 (stereo unspecified)	11.2µM*	·	12.6µM*	·	0.9%	·
O=C(NCCN1C(=O)S/C(=C\c2ccc(Cl)cc2)C1=O)C1=COCCO1	-24.0%	7.4	-20.1%	12.5	-2.6%	12.5
CCOc1cc(N2CCOCC2)c(OCC)cc1NC(=O)CN1C(=O)NC(C)(C2CC2)C1=O (stereo unspecified)	3.8%	-19.3	9.3%	-6.0	5.4%	-1.8
COc1ccc(/C=C/C(=O)O)cc1S(=O)(=O)NCc1ccccc1	-9.6%	-7.7	-6.5%	-1.1	1.2%	4.7
Cc1ccc(CNC(=O)C2CCCCN2S(=O)(=O)c2ccc(F)cc2)cc1 (stereo unspecified)	13µM*	·	25.9µM*	·	-2.6%	·
CCCCN1C(=O)CC(SC2CC(=O)N(CCCC)C2=O)C1=O (stereo unspecified)	16.4µM*	-9.6	5.8µM*	-18.9	·	12.4
O=C(NCC1CCCO1)c1cc2c([nH]c3ccccc32)c(-c2cccc(Cl)c2)n1 (stereo unspecified)	4.11µM*	-65.4*	2.31µM*	-6.2	·	-6.5
O=C(O)CC(c1ccc(Cl)cc1)N1Cc2ccccc2C1=O (stereo unspecified)	-17.3%	25.2	-2.3%	14.5	·	-4.7
O=C(Nc1ccccc1)N1CC[C@@]2(CCCN(C(=O)c3cc(C(F)(F)F)cc(C(F)(F)F)c3)C2)C1	-11.3%	·	?	·	·	·
Nc1ccccc1-c1ccn[nH]1	5.4%	11.6	-9.7%	2.8	·	4.2
O=C(COC(=O)COc1ccc(Cl)cc1)Nc1ccc(F)c([N+](=O)[O-])c1	-6.6%	11.1	-5.7%	-6.9	5.1%	-0.6
SMILES	TDP1 cell CPT	IL1B secr inh	TDP1 cell noCPT	CtBP-E1A blk	TDP1 block	Six1-Eya2 blk
O=C(O)CCSc1ncnc2sc(-c3ccccc3)cc12	-19.0%	7.7	2.3%	-2.3	-2.6%	-13.4
O=C1[C@@H]2C(c3cccnc3)=NO[C@@H]2C(=O)N1c1ccc2ccccc2c1	6.51µM*	·	18.4µM*	2.6	4.7%	5.7
CCCn1cnc2c(SCc3ccccc3)nc(N)nc21	3.0%	-21.3	?	-2.0	·	2.6
Nc1nc(NCCCN2CCOCC2)nc(Nc2cccc(Cl)c2)c1[N+](=O)[O-]	?	-91.6*	?	-1.2	8.2%	-23.1
C=C1CCC[C@]2(C)C[C@H]3OC(=O)C(CN4CCOCC4)[C@H]3C[C@@H]12 (stereo partly specified)	?	-74.3*	?	·	·	3.9
CCN(CC)CCOc1ccc(/C(=C(/Cl)c2ccccc2)c2ccccc2)cc1	23.1µM*	?	23.1µM*	?	2.5%	-18.3
Cc1nn(-c2cccc(Cl)c2)nc1C(=O)Nc1cccc(C(=O)NC2CC2)c1	?	0.4	10.3µM*	2.9	1.2%	-2.4
Cn1ncc2c(=S)nc(Cl)[nH]c21	?	-19.0	?	-15.1	·	-0.3
O=C(CNS(=O)(=O)c1ccc(Br)cc1)N1CCN(c2ccc(F)cc2)CC1	?	-12.2	18.4µM*	4.6	1.7%	-6.2
COc1ccc(NS(=O)(=O)c2cccc(C(=O)N3CCN(C/C=C/c4ccccc4)CC3)c2)cc1	23.1µM*	-3.0	16.4µM*	-2.8	·	?
CCc1ccc(C(=O)Nc2ccc3nc(C)ccc3c2)cc1	?	?	?	1.1	·	0.1
O=C(CSCc1ccc([N+](=O)[O-])cc1)NC1CC2CCC1C2 (stereo unspecified)	-23.1%	3.3	-19.8%	7.2	0.0%	9.7
O=S(=O)(Cc1ccccc1Cl)NCc1ccccc1	3.8%	13.1	-6.3%	0.7	1.2%	7.9
Cc1nc(N(CCO)C2CCCCC2)c2nnn(Cc3ccccc3)c2n1	-15.6%	?	?	-2.5	-0.1%	-2.0
CCc1ccc(C(=O)C(C)OC(=O)Cn2[nH]c(=O)c3ccccc3c2=O)cc1 (stereo unspecified)	-2.5%	-19.1	9.2%	-3.5	-0.3%	-1.4
CCOc1cc(-c2ccc(OC(=O)c3ccc(C)cc3)c(OC)c2)cc(=O)c2c(C)oc(C)c12	5.8µM*	·	5.17µM*	·	9.9%	·
